Tb PFK block = T. brucei PFK enzyme inhibition | Potency, µM (highest dose often 57.5 µM), for inactives: top-dose activity, negative = inhibition, usual class: inhibitors | O15648 | AID 485367 | T. brucei PFK, ADP-Glo luminescence | hit rate 0.17% among 330,000;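 also: potency is read from the fitted curve at half-maximal effect; 0% = uninhibited 1x PFK enzyme wells and -100% = no-enzyme wells; nearly all actives have a fitted effect of over 60% in size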
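Luminescent ADP detection (ADP-Glo, two-step: ATP depletion then ADP-to-ATP conversion for luciferase) reported PFK activity after 45 min room-temperature reaction of 1.25 nM enzyme with 0.5 mM F6P and 0.1 mM ATP at pH 8.0.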
PI5P4Ka inh = PI5P4K alpha (human) kinase inhibition. P48426. PI5P4Kalpha enzyme, ADP-Glo luminescence, 60 min; active compounds read low. max response, %. hit rate 1.2% among 330,000; active = max response of -50% or lower; inconclusive = between -30% and -50%; inactive = -30% or higher; also: value at the top dose of about 77 µM
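Single end-point luminescence (ADP-Glo) quantified ADP from PI5P4Kalpha turnover; ATP 5 microM final, 1 h at RT, 0.1% CHAPS and 0.28 mM EGTA in HEPES pH 7.4.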
Pin1 inhibitor = human Pin1 inhibition; Q13526; hit rate 0.009% among 390,000; Pin1 FP peptide displacement, HiFluor488, 10 min; Potency, µM (top dose mostly 115 µM), for the others: at the highest dose activity, negative = inhibition, actives largely listed as inhibitors; active = well fitted inhibition curve with a large enough effect in the polarisation, with a control signal flat, not every such curve was filed as active; inconclusive = small, poorly fitted or top-dose-only effect, or effect the other way, or a change in a side signal; inactive = no such curve, though single readings can be large or run the other way; the % refers to the polarisation; also: potency is read from the fitted curve at half-maximal effect
Target sequence (Q13526 whole entry, looked up): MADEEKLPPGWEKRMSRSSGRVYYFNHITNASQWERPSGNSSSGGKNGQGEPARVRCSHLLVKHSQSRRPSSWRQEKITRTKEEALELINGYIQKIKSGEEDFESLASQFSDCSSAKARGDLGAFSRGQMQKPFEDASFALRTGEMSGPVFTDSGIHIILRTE
PI4K2A inh = inhibitors of human PI4K2A. AID 1346378. purified PI4K2A, ADP-Glo luminescence, 1 h; active compounds read low. Q9BTU6. hit rate 0.13% among 420,000. activity change, negative = inhibition, % at 76.9 µM; in the data active = activity change below about -50%; inconclusive = mostly about -30% to -49%;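 also: -100% = wells without enzyme as full effect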
Target sequence (Q9BTU6 whole entry, looked up): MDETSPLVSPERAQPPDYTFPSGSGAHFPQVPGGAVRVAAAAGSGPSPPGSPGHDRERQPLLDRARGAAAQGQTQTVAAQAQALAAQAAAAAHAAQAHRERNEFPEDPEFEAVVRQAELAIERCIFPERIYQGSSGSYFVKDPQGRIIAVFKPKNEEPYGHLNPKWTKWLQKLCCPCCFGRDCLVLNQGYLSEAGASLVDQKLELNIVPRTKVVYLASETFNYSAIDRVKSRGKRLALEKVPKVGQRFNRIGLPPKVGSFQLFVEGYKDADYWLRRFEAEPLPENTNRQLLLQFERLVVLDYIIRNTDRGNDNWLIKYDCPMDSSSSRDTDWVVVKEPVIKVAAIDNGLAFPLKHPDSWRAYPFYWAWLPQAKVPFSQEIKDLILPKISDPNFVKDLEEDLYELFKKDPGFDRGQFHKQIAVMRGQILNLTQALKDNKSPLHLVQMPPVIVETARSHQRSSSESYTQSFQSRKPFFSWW
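PI4K2A activity was measured by ADP-Glo luminescence: enzyme (4 ug/mL stock) and phosphatidylinositol (1.2 mM stock) in Tris pH 7.5/MgCl2/EGTA/Triton X-100 buffer were reacted with ATP (300 microM stock) for one hour at ambient temperature.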
Tb PGK inh = inhibitors of T. brucei phosphoglycerate kinase; P07378; PGK/GAPDH coupled, Kinase-Glo luminescence, 60 min; Potency, µM (doses to about 57.5 µM), inactives show at the highest dose activity change, negative = inhibition, hits mostly inhibitors; hit rate 0.043% among 380,000; AID 602233; also: potency is read from the fitted curve at half-maximal effect; nearly all actives have a fitted effect of over 60% in size
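Recombinant glycosomal PGK reaction used 1,3-bisphosphoglycerate generated in-well by GAPDH (100nM final) in 100mM TEA pH 7.6, 5mM MgCl2, 0.01% Tween-20. After 60 minutes at room temperature, ATP was read by Kinase-Glo Plus luminescence end-point.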
ADP-Glo counter = ADP-Glo luciferase interference, PI5P4K counter-screen. shares compounds with PI5P4Ka inh. ADP-Glo detection counter-screen, luciferase luminescence, no enzyme. Potency, µM (titrated, usually from 76.9 µM), without a hit: at the top dose activity change, negative = inhibition, usual class: inhibitors. AID 743285. 1,100 tested, under 10 active
Numbers without * were called inactive; i = inactive; ? = inconclusive; · = no result given. The sample as a whole holds a higher share of hits than the screen did. Unless noted, calls follow the shape of the dose curve; as a rule, active = well fitted curve in the direction sought with a large enough effect; inconclusive = small, poorly fitted or top-dose-only effect, or another doubt; inactive = no such curve, though single readings can be large; an effect the other way counts as inactive or inconclusive. Unless noted, % is scaled to controls: 0 for no effect and ±100 for the full control effect.

SMILES	Tb PFK block	PI5P4Ka inh	Pin1 inhibitor	PI4K2A inh	Tb PGK inh	ADP-Glo counter
C/C(=N\NC(=O)Cc1csc(N2CCOCC2)n1)c1ccccc1	-3%	12	-1%	4	-4%	·
COc1ccc(C(=O)c2sc(Nc3ccccc3F)nc2N)cc1	0%	-81*	1%	0	·	-1%
O=C(CSc1nc(-c2ccccc2)cc(=O)[nH]1)N1CCc2ccccc21	-2%	-50*	-4%	5	-5%	-5%
O=C1COc2ccc(S(=O)(=O)NCCc3ccccc3)cc2N1	10%	-51*	-3%	1	-5%	2%
C=CCN(C)CC#Cc1ccc(C)cc1	·	·	·	1	·	·
CONC(=O)C[C@@H](C#N)NC(=O)[C@@H]1CCCN1C(=O)[C@@H](NC(=O)c1ccc(N)c(Cl)c1)C(C)(C)C	·	·	-6%	·	·	·
Cc1csc(NC(=O)c2cc(-c3ccco3)nc3ccccc23)n1	1%	-57*	?	?	-8%	-8%
O=C1NC2CCCCN2C12CCN(CCCN1c3ccccc3CCc3ccc(Cl)cc31)CC2 (stereo not drawn)	·	·	·	-3	·	·
C=CCOc1ccc(/C=C\c2nc(O)c([N+](=O)[O-])c(=O)[nH]2)cc1OC	3%	?	-7%	-1	-12%	·
CC1Cc2ccccc2N1C(=O)COC(=O)CCc1nc2ccccc2c(=O)[nH]1 (stereo not drawn)	2%	-51*	0%	-6	-3%	-3%
Oc1c(N=Nc2ccc(F)cc2)ccc2ccccc12	-1%	-1	9%	-10	-6%	·
O=C(N=Nc1c(O)[nH]c2ccccc12)c1ccccc1NS(=O)(=O)c1cccs1	-4%	-21	-15%	-10	0%	·
CC(C)c1ccc(C2CC(=O)N3CN(Cc4ccco4)CSC3=C2C#N)cc1 (stereo not drawn)	5%	-21	-13%	-2	2%	·
COc1ccc(C2=NOC(C(=O)NCc3ccccn3)C2)cc1OC (stereo not drawn)	-1%	-53*	2%	-6	-3%	3%
CCc1nc2oc3ccccc3c(=O)c2c(=O)n1-c1ccc(C)cc1	4%	-54*	?	-2	-7%	3%
NC(=S)c1cc2ccc(O)cc2oc1=O	0%	-72*	?	-21	-9%	-7%
C[C@@H]1COc2cc(Br)ccc2S(=O)(=O)N1Cc1cn(Cc2ccc(Cl)cc2)nn1	·	·	·	0	·	·
O=C(O)c1c(O)c(-c2ccccc2)nc2ccccc12	·	·	·	0	·	·
COc1ccc(NC(=O)CC(=O)Nc2ccc(OC)cc2OC)c(OC)c1	-10%	·	-1%	0	5%	·
Clc1ccc2nc(-c3ccco3)c(Cc3ccsc3)n2c1	·	-66*	·	-29	·	-2%
O=C(OC12CCCN(C1)/C(=C/c1ccc(Cl)cc1)C2)C1CCCC1 (stereo not drawn)	·	·	·	-5	·	·
CNC(=S)N(Cc1cccs1)Cc1cc2cc(OC)ccc2[nH]c1=O	0%	-51*	1%	-5	-2%	1%
c1ccn2c(c1)nc1c2nc2ccccn21	-7%	·	-8%	-8	2%	·
CCN1CCCCC(NC(=O)c2cc(OC)c(OC)c(OC)c2)C1=O (stereo not drawn)	·	·	·	-3	·	·
Cc1cccnc1NC(=O)CNC(=O)c1sc2ccccc2c1Cl	-1%	-2	-5%	-1	i	·
SMILES	Tb PFK block	PI5P4Ka inh	Pin1 inhibitor	PI4K2A inh	Tb PGK inh	ADP-Glo counter
Cc1csc(NC(=O)CSc2nc3[nH]ncc3c(=O)[nH]2)n1	-5%	·	-6%	-4	4%	2%
CC(=O)Oc1ccc(C(=O)Nc2cccc(C(=O)c3ccc(C)c(C)c3)c2)cc1	2%	-57*	7%	0	-6%	-7%
CCOC1=C2[C@H](c3ccc(CC)cc3)N(S(=O)(=O)c3ccc(C)cc3)C[C@H]2C(C#N)(C#N)C(C#N)(C#N)C1	·	?	·	-4	·	·
Cc1ccc(/C=C(\C#N)C(=O)Nc2cccc(Br)c2)o1	·	·	?	-4	·	·
OC[C@H]1O[C@@H](n2cnc3c(=S)nc[nH]c32)[C@H](O)[C@@H]1O	·	·	·	-4	·	·
Cc1cc(NC(=O)CSc2sc3c(O)cc(=O)[nH]c3c2C#N)ccc1Br	1%	-104*	3%	-5	1%	5%
CCn1c(CC(=O)Nc2ccccc2F)nnc1SCC(=O)NC1CCCCC1	1%	-29	?	-22	3%	-6%
O=C(CC1C(=O)NCCN1CC1CCCCC1)NCc1cc(F)ccc1F (stereo not drawn)	-1%	-63*	-8%	-22	5%	6%
Cc1ccc(-c2nc3c(c(=O)[nH]c(=O)n3Cc3ccccc3)n2C)o1	0%	-68*	?	-22	5%	-9%
NC(Cc1ccc(C(F)(F)F)cc1)c1csc(NC(=O)Nc2ccccc2)n1 (stereo not drawn)	·	-56*	·	-1	·	-2%
CCOc1ccc(-n2c(SCC(=O)Nc3ccc(S(=O)(=O)Nc4nccs4)cc3)nnc2-c2ccc(C(C)(C)C)cc2)cc1	·	·	·	3	·	·
O=C(O)c1cc(-c2ccc(-c3c(-c4ccc5c(c4)OCO5)noc3-c3ccsc3)cc2)nc2ccccc12	1%	-71*	·	0	-4%	0%
O=c1nc(Nc2ccccc2)oc2ccccc12	-1%	-6	4%	-1	-8%	·
Clc1ccc2nc(-c3ccco3)c(Cc3ccccc3)n2c1	·	-65*	·	-27	·	1%
c1csc(CNc2nc(NCC3CCCCC3)c3sccc3n2)c1	·	·	·	1	·	2%
CCN(CC(=O)Nc1ccc(NC(C)=O)cc1)C(=O)c1cc2c(s1)CCCC2	-5%	-50*	-3%	-8	-1%	-6%
O=C(NC1CC1)c1ccc(NC(=O)C2CCC2)cc1	·	-51*	-8%	-3	-9%	-4%
COC(=O)C1=C(C)N(CCCCCC(=O)O)C(=O)NC1c1ccccc1 (stereo not drawn)	·	4	-1%	1	7%	·
Clc1ccc2nc(-c3ccccc3)c(Cc3ccsc3)n2c1	·	-22	·	-4	·	·
Nc1[nH]c(C(=O)c2ccccc2)c(-c2ccc3ccccc3c2)c1C(=O)NCCc1ccc(Cl)cc1	·	·	·	-3	·	·
Nn1c(SCC(=O)NC(=O)NCc2ccco2)nnc1-c1ccc(OC(F)F)cc1	-22%	-67*	?	-13	-18%	-6%
COC[C@@H](c1ccc(C(F)(F)F)cc1)N1CCN(C2(C)CCN(C(=O)c3c(C)ncnc3C)CC2)C[C@H]1C	·	·	·	3	·	·
